96 molecules from PubChem BioAssay AID602248 (The Scripps Research Institute Molecular Screening Center, 2012) can be followed below.

The whole screen tested about 360,000 compounds, of which about 1,700 (0.47%) were called active. The entries come from a sample that favours actives as a whole. Values without a mark were called inactive. Rule as the data show it: active = activation above about 15%; inactive = the rest.

This assay is described as follows: counter-screen for M1 agonists: effect in parental CHO-K1 cells (AID 602248).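 Also: untransfected CHO-K1 host cells lacking M1 receptor as counterscreen.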 The settings on record: Fluo-8 calcium fluorescence, at 3 µM, stronger effect = higher value, scaled to maximal ATP response, vehicle zero. For orientation: A counterscreen serves to expose hits that act by an unwanted route or on another target.
As for `O=C(NC1CC1)C1=C[C@H](c2c[nH]c3ccccc23)C[C@H](OCc2ccc(CO)cc2)O1`, the activation was -0.26%.

Consider `CC(=O)OC1CCC2(C)C(=CCC3C4CC(=O)N(O)C(=O)C4(C)CCC32)C1` (stereo unspecified), for which the activation is 0.34%.

As for `C(=N/N1CCN(c2ccccc2)CC1)/c1cccs1`, the activation is 0.31%.

On to `COc1cc(OC)c(S(=O)(=O)Nc2ccccc2C(=O)O)cc1S(=O)(=O)Nc1ccccc1C(=O)O`, for which the activation was 15.1% (active).

Take `O=C(CN(CC1CCCO1)C(=O)CNS(=O)(=O)c1ccc(F)cc1)NCc1ccco1` (stereo unspecified): the activation is 1.1%.

For `CC(NC(=O)c1cccc2ccccc12)c1ccc2c(c1)CCCC2` (stereo unspecified), the activation is -0.03%.

As for `CCOC(=O)[C@H]1[C@H]2COc3ccc(Cl)cc3[C@@H]2N2C(=O)c3cc(C)ccc3NC(=O)[C@@]12C`, the activation was -0.51%.

For `CN1C(=O)c2cccc3c(N)ccc(c23)C1=O`, the activation is 28.8% (active).

As for `CCCCC(=O)NNC(=S)NC(=O)C(c1ccccc1)c1ccccc1`, the activation is 86% (active).

With `COc1ccc(Br)cc1CN(C)CC(=O)Nc1cc(Cl)cc(Cl)c1`, the activation was 18.5% (active).

For `Cc1cccc(C)c1NC(=S)N(Cc1cccnc1)Cc1ccccc1Cl`, the activation is 19.6% (active).

Regarding `O=S1(=O)CC(N2CCN(CCO)CC2)CN1C1CCCC1` (stereo unspecified), the activation is 0.24%.

Take `COc1cccc2c1C(=O)c1c(O)c3c(c(O)c1C2=O)CC(O)(C(C)=NNC(=O)c1ccc(Cl)c(Cl)c1)CC3OC1CC(N)C(O)C(C)O1` (stereo unspecified): the activation is 7.82%.

Turning to `CCCn1c(=O)c2ccccc2n2c(SCC(=O)/C(C#N)=C(\C)N)nnc12`, the activation was -0.17%.

In the case of `NS(=O)(=O)c1ccc(NC(=O)COC(=O)CCc2c[nH]c3ccccc23)cc1`, the activation is 2.12%.

`CCN1/C(=C\c2ccc3ccccc3[n+]2CC)Sc2cc(C)ccc21`: the activation was 22.8% (active).

As to `CC(NC(=S)Nc1ccc(OC(F)F)cc1)c1ccc(F)cc1` (stereo unspecified), the activation was 18.2% (active).

`O=C(NCc1ccco1)c1cccc(-c2ccc3nncn3c2)c1`: the activation was 0.29%.

As to `CC(C)NC(=O)C1(C)CCCCN1Cc1cccc(C(F)(F)F)c1` (stereo unspecified), the activation was -0.34%.

Consider `CN(c1ccc(OCC(=O)NC2=NCCS2)cc1)S(=O)(=O)c1ccc(F)cc1`, for which the activation was 6.36%.

For the molecule `COc1ccc(Nc2ncnc3sc(-c4ccccc4)cc23)c(OC)c1`, the activation was 17.4% (active).

As to `CC(=O)Nc1ccc(NC(=S)NC(=O)c2ccc([N+](=O)[O-])c(C)c2)cc1`, the activation was 1.35%.

As for `Cc1ccccc1Nc1nc(N)nc(CSc2ccccc2)n1`, the activation is 0.45%.

For the molecule `CC(=O)N1CCCc2cc(S(=O)(=O)N3CCCC(C(=O)N4CCN(c5cccc(Cl)c5)CC4)C3)ccc21` (stereo unspecified), the activation was 19.9% (active).

For the molecule `CC(=O)Nc1cccc(C(=O)OCC(=O)c2ccc3c(c2)OCO3)c1`, the activation was 3.56%.

For the molecule `COCCN(C(=O)CCC(=O)Nc1nccs1)C(C(=O)NCCC(C)C)c1ccc(F)cc1` (stereo unspecified), the activation was 0.22%.

Turning to `COc1cc(OC)c(-n2cc(-c3ccc(Cl)cc3)[nH]c2=O)cc1Cl`, the activation is 25.2% (active).

With `COc1cccc(-c2ccc(C#N)c(SCC(=O)NCCc3ccc(Cl)cc3)n2)c1`, the activation is -0.1%.

In the case of `COc1cc(C(=O)NCc2ccc(-n3cccc3)cc2)cc(OC)c1OC`, the activation was 7.89%.

`CC(C)S(=O)(=O)c1csc(NC(=O)Nc2ccc(Cl)cc2)c1Cl`: the activation was 16% (active).

Regarding `COc1cc(OC)cc(C(=O)NNC(=O)CCOc2ccccc2OC)c1`, the activation is 0.49%.

Turning to `O=S1(=O)CC(N2CCN(Cc3ccccc3F)CC2)CN1Cc1cn(Cc2ccccc2)nn1` (stereo unspecified), the activation was 0.46%.

As for `CC(C)(c1ccccc1)c1ccc(OCCN2CCCC2)cc1`, the activation was 1.86%.

In the case of `COc1ccc(Br)cc1CN(C)CC(=O)Nc1cc([N+](=O)[O-])ccc1OC`, the activation is 0.64%.

Take `CCCc1ccc(OCC(=O)NNC(=S)NC(=O)c2ccco2)cc1`: the activation is 7.19%.

As for `O=c1c2ccccc2c(-c2ccc(Br)cc2)nn1Cc1ccccc1`, the activation is 0.4%.

With `Cc1ccc(S(=O)(=O)N(C)CC(=O)NCCc2c[nH]c3ccccc23)cc1`, the activation was 6.95%.

As to `O=C(Nc1ccc(Cl)cc1)Nc1ccc(Oc2cccnc2)nc1`, the activation is 15.9% (active).

On to `Cc1cc(C(=O)NNC(=S)Nc2ccccc2C)cs1`, for which the activation is 7.73%.

Take `COC(=O)c1ccc(SCc2ccccc2)nc1`: the activation is -0.21%.

On to `O=C(COC(=O)c1ccc(Cl)nc1)NCc1ccc2c(c1)OCO2`, for which the activation is 1.56%.

For the molecule `O=C(CC(=O)N/N=C\c1cccc(Cl)c1Cl)NCc1ccccc1`, the activation was 6.61%.

Consider `COc1ccccc1N1CCN(c2ncnc3sc(C)c(-c4ccccc4)c23)CC1`, for which the activation was 0.5%.

Regarding `COc1ccc(C(C)NC(=O)C23CC4CC(CC(C4)C2)C3)cc1` (stereo unspecified), the activation was -0.13%.

On to `Cc1ccc(S(=O)(=O)Nc2nc(CN3CCOCC3)nc3sc(C)c(C)c23)cc1`, for which the activation is 0.12%.

As to `CCN(Cc1nc2ccccc2c(=O)[nH]1)Cc1cc(=O)oc2cc(C)c(C)cc12`, the activation was 2.83%.

Take `O=C(NCc1ccccc1)C1CCCN(S(=O)(=O)c2cccs2)C1` (stereo unspecified): the activation is 0.58%.

For the molecule `O=C(CCc1ccccc1)Nc1nn[nH]n1`, the activation was 1.57%.

Regarding `COC(=O)c1nc2n(n1)C(c1ccc([N+](=O)[O-])cc1)C(C(=O)Nc1ccc(Cl)cc1)=C(C)N2` (stereo unspecified), the activation was 0.7%.

Regarding `CCCCN1C(=O)C(=O)N(CC(=O)Nc2cccc(C(C)=O)c2)C1=O`, the activation is -0.29%.

Consider `CCc1nnc(NC(=O)CSc2nnnn2-c2cccc(C(C)=O)c2)s1`, for which the activation was -0.49%.

On to `Cc1ccc(S(=O)(=O)N2CCCC(C(=O)N3CCN(C)CC3)C2)cc1` (stereo unspecified), for which the activation is 1.9%.

Turning to `NC(=O)c1ccc(NC(=O)COC(=O)c2c3c(nc4ccccc24)/C(=C\c2ccc4c(c2)OCO4)CCC3)cc1`, the activation was 28.9% (active).

Take `CC(=O)c1ccc(NC(=S)NC(=O)CC(C)C)cc1`: the activation was 16.1% (active).

Turning to `C=C(C)CSc1nnc(-c2ccc(C)cc2)n1N`, the activation was 0.17%.

For the molecule `COc1ccc(C(=O)NC(=S)NNC(=O)CCc2ccccc2)cc1`, the activation is 21.1% (active).

Regarding `C=CCN1C2CCCC1CC(NC(=S)Nc1cccc(OC)c1)C2` (stereo unspecified), the activation was 1.29%.

`COCCN1C(=O)C(=O)/C(=C(/O)c2ccc(S(=O)(=O)N3CCOCC3)cc2)C1c1ccc(OC)c(OC)c1` (stereo unspecified): the activation was 1.09%.

For the molecule `O=C(NCCc1ccccn1)c1cc(C(=O)C2CCCCC2)c[nH]1`, the activation is 0.74%.

As to `O=C(O)c1ccc(S(=O)(=O)N2CCOCC2)o1`, the activation is -0.58%.

On to `CC(C)(c1ccccc1)c1ccc(OCCN)cc1`, for which the activation was 16.5% (active).

With `CCOc1ccccc1NC(=S)NC(=O)CCc1ccccc1`, the activation was -0.34%.

`CC(C)(C)NC(=O)CN1CCC(NC(=O)C23CC4CC(CC(C4)C2)C3)CC1`: the activation was 0.73%.

Regarding `CC1CCCCC12NC(=O)N(CC(=O)OCC(=O)NCc1ccc(F)cc1)C2=O` (stereo unspecified), the activation is 0.23%.

With `O=C(/C=C/c1ccc(F)cc1)NC(=S)NNC(=O)c1cccnc1`, the activation was 1.3%.

For the molecule `CC(O)CNCCOc1cccc(Oc2ccccc2)c1` (stereo unspecified), the activation is 1.52%.

Take `O=C(Nc1ccc2ccccc2c1)Nc1ccc2snnc2c1`: the activation was 14%.

Turning to `O=C(O)/C=C/c1ccc(S(=O)(=O)N2CCCCCC2)cc1`, the activation was -0.04%.

In the case of `Cc1ccc(NS(=O)(=O)c2cn(C)c(=O)n(C)c2=O)c(C)c1`, the activation was 0.05%.

Take `COc1ccccc1CCC(=O)NNC(=O)c1ccncc1`: the activation was 0.44%.

For the molecule `Cc1nc(NC(CC(C)C)C(=O)O)c2nc(C)oc2n1` (stereo unspecified), the activation was -0.16%.

Take `Cc1nn(C)cc1N1C(=O)c2cccc3c(N)ccc(c23)C1=O`: the activation is 40.2% (active).

Consider `O=C(O)C(NS(=O)(=O)c1cccc2nsnc12)c1ccccc1` (stereo unspecified), for which the activation is 0.41%.

As for `Cc1cc(F)ccc1S(=O)(=O)Nc1ncnc2scc(-c3ccc(F)cc3)c12`, the activation is 0.74%.

On to `COc1ccc(-c2ccc3c(c2)C2CC3CCN2CCC#N)cc1` (stereo unspecified), for which the activation was 4.03%.

For the molecule `CCN1C(=O)C(=O)N(CC(=O)Nc2cc(C)ccc2C)C1=O`, the activation was 0.48%.

On to `O=C(Cn1ccc([N+](=O)[O-])n1)NCc1cccs1`, for which the activation was 0.12%.

Take `CC(C)CCN1C(=O)c2ccc(C(=O)Nc3cccc(S(N)(=O)=O)c3)cc2C1=O`: the activation was 1.4%.

In the case of `COCCCNC(=S)NC(=O)c1ccc([N+](=O)[O-])cc1`, the activation is 0.19%.

In the case of `Cc1nn(CCOc2ccccc2)c(=O)n1-c1ccccc1F`, the activation was 0.58%.

Turning to `COc1ccc(Cl)cc1S(=O)(=O)N1CCC(O)(c2ccc(Cl)cc2)CC1`, the activation is 0.66%.

Consider `O=C(CNCc1ccc(Cl)cc1)Nc1cccc(C(=O)O)c1`, for which the activation was 18.2% (active).

Take `COC(=O)[C@]12CCCCC=C1N(CCC1=CCCCC1)C(=O)[C@H](CC(=O)N1CCSCC1)C2`: the activation is 2.39%.

`O=C1CCC[C@@H]2CC(N3CCCCC3)C[C@@H]3CCN1[C@H]23` (stereo partly specified): the activation is 0.27%.

As for `O=C(Nc1cccc(Cl)c1)Nc1ccccc1NS(=O)(=O)c1cccs1`, the activation is 15.3% (active).

On to `O=C(Nc1nnc(C2CC2)s1)c1ccccn1`, for which the activation is 0.38%.

For the molecule `Nc1c(C(=O)c2cccs2)sc2nsc(SCCN3CCCCC3)c12`, the activation is 69.8% (active).

Take `CCN1CCC(=NNC(=O)c2ccc(C)c([N+](=O)[O-])c2)CC1`: the activation was 0.82%.

For `O=C(Nc1cc(Cl)ccc1N1CCOCC1)c1ccc(N2CCCC2=O)cc1`, the activation was 1.09%.

With `COc1ccc(/C(N)=N/OC(=O)CCCc2ccccc2)cc1`, the activation was -0.55%.

For `O=C(Nc1ccccc1)c1ccc2nsnc2c1`, the activation is -0.09%.

For the molecule `COc1cccc(CNC(=O)CN(C)S(=O)(=O)c2ccc3c(c2)c(=O)n(C)c(=O)n3C)c1`, the activation was 1.02%.

`CCC(=O)c1cc(F)ccc1OCC(=O)Nc1ccc2c(c1)OCCO2`: the activation is 0.59%.

Consider `Cc1cccc(CN2CCC(CNC(=O)Nc3ccc(F)c(Cl)c3)CC2)c1`, for which the activation is 29.2% (active).

Consider `Cc1ccc(S(=O)(=O)N(C)C)cc1NC(=O)COC(=O)C1COc2ccccc2O1` (stereo unspecified), for which the activation is 1.48%.

With `CC(=O)c1c(C)[nH]c(C(=O)OCC(=O)Nc2c(C)n(C)n(-c3ccccc3)c2=O)c1C`, the activation is 0.66%.
